HDAC3 inhib: human HDAC3 inhibition; 320,000 tested, 0.15% active; inhibition, % at 8.3 µM; O15379; recombinant HDAC3, fluorogenic peptide/trypsin coupled, fluorescence; in the data active = inhibition above about 26%, passing the limit was not always enough
A3G deaminase: inhibitors of human APOBEC3G DNA deaminase; Q9HC16; recombinant A3G, ssDNA deamination FAM/TAMRA fluorescence; inhibition, % at 20 µM; 330,000 tested, 0.28% active; AID 493012;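 active = inhibition of at least 40% at 20 µM, with no more than 30% in the related APOBEC3A deaminase screen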;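 note: plate controls were DMSO wells with A3G for no effect and wells lacking A3G enzyme for full effect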
Target sequence (Q9HC16 whole entry, looked up): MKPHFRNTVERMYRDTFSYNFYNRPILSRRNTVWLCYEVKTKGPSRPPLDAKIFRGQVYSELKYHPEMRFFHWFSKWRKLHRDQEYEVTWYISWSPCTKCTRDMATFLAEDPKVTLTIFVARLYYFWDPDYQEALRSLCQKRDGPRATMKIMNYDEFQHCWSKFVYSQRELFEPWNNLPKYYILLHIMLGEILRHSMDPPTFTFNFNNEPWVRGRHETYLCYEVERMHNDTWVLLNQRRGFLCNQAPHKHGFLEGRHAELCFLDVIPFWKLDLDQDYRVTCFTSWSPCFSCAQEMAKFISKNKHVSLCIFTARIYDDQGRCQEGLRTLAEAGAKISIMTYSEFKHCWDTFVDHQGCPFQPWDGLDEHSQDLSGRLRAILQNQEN
LANA-H2A inh: blocks KSHV LANA binding to histone H2A/H2B; Q9QR71; cell-free LANA-H2A/H2B peptide, fluorescence polarization; inhibition, % (concentration not given with the values); 320,000 tested, 0.6% active; AID 2629; in the data active = inhibition mostly above about 10%, no sharp cut-off; inactive = mostly below about 6.7%
APOBEC3A inh: inhibitors of human APOBEC3A DNA deaminase; P31941; 330,000 tested, 0.41% active; inhibition, % at 20 µM; recombinant A3A, FAM/TAMRA ssDNA deamination fluorescence;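 active = at least 40% inhibition at 20 µM here, with at most 30% in a related deaminase screen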;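 note: plate controls were A3A with DMSO for no effect and wells lacking A3A enzyme for full effect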
A3G conf: APOBEC3G (human) deaminase inhibition, confirmed. shares compounds with A3G deaminase. recombinant A3G ssDNA deaminase, UDG/FAM-TAMRA fluorescence. inhibition, % at 20 µM. 890 tested, 72% active. AID 493152;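 active = inhibition reaching a set limit in any replicate at 20 µM, the limit being 80% of the first screen's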
UDG ctr A3G: counter-screen for APOBEC3G inhibitors: E. coli UDG; 710 tested, under 10 active; shares compounds with A3G deaminase; inhibition, % at 20 µM; UDG counterscreen, FAM/TAMRA oligo fluorescence;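 active = compounds giving 40% or more inhibition at 20 µM in any one of the three replicates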;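 note: plate controls were DMSO wells with UDG and oligo for no effect and DMSO wells lacking both for full effect; inhibitors lower the FAM signal released by uracil excision and alkaline cleavage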
* = called active by the depositor; ? = inconclusive; · = no result given. This is a sample that favours compounds with a hit; in the whole collection about 1.4% have one here.

SMILES	HDAC3 inhib	A3G deaminase	LANA-H2A inh	APOBEC3A inh	A3G conf	UDG ctr A3G
O=C(NC1CCCCCC1)C(=S)N1CCOCC1	7	54*	0	5	44*	1
S=c1[nH]nc(-c2ccccn2)n1/N=C/c1ccc(Cl)c(Cl)c1	5	46*	4	15	45*	-4
CC1CCN(C(=S)c2ccccc2O)CC1	3	49*	7	3	42*	2
COc1ccc(N2C(=O)CS(=O)C(c3ccccc3)C2=O)cc1 (stereo not given)	0	54*	-16	-4	90*	-4
COc1ccc(C(CC(=O)N2CCCC2)c2c(OC)cc(OC)c3ccc(=O)oc23)cc1 (stereo not given)	2	-3	-2	7	·	·
Cc1cccc(N2CCN(C(=O)COc3ccc4c(c3)CCC4)CC2C)c1 (stereo not given)	·	-7	·	-4	·	·
CCOC(=O)N1CCN(C(=O)Cc2cccc3ccccc23)CC1	0	-1	-3	-2	·	·
CCn1c(-c2csc(C(C)C)c2)n[nH]c1=S	-2	51*	8	2	0	·
Cc1cccc(OCC(=O)Nc2ccc3oc(=O)ccc3c2)c1	?	-2	-4	3	·	·
CSc1ccccc1C(=O)OCC(=O)Nc1ccc(N2CCOCC2)cc1	-3	-2	-6	-2	·	·
Brc1ccc2c(c1)CN1CCCC1=N2	2	-7	-4	-4	·	·
CC(C)c1nnc(NC(=O)COc2ccc3c(c2)OCO3)s1	-10	-15	-2	-2	·	·
CC(=O)c1ccc(NC(=O)c2ccc(NC(=O)c3ccco3)cc2)cc1	-7	57*	5	16	57*	2
CC[C@]12c3[nH]c4cc(CCC(=O)N(C)C)ccc4c3CCN1C(=O)[C@@H](CC(=O)NCc1ccco1)C[C@@H]2C(=O)N1CCN(C(=O)C2CC2)CC1	·	1	·	0	·	·
Nc1nc2cc(S(=O)(=O)N3CCOCC3)ccc2o1	13	46*	-4	2	43*	-5
Brc1ccc(C2=CC(c3ccco3)n3nnnc3N2)cc1 (stereo not given)	0	-15	2	-6	·	·
CC[N+]1(C)[C@@H]2CC[C@H]1CC(OC(=O)[C@H]1CCC(C(=O)OC3C[C@H]4CC[C@@H](C3)[N+]4(C)CC)(c3ccccc3)c3ccccc31)C2 (stereo not given in full)	2	-3	-2	0	·	·
Cc1ccccc1C(=O)NNC(=S)NC(=O)COc1ccccc1	7	44*	2	-8	64*	-2
CC(C)(C)OC(=O)C[C@@H]1C/C=C\C[C@@H](CC(=O)N(CCO)Cc2ccccc2)C(=O)N[C@H](C(C)(C)C)COC1=O	-2	-8	5	-1	·	·
N#CC(c1nc2ccccc2nc1N1CCCC1)S(=O)(=O)c1cccs1 (stereo not given)	-6	51*	6	-2	5	0
